From PubChem BioAssay AID1851 (National Center for Advancing Translational Sciences (NCATS), 2009)
“And” between values parts separate entries of the source, which are not always exact repeats. Equal values may be shown once. About 2,600 (16%) of roughly 16,000 compounds were called active. Another 20% or so got no clear call; they are omitted. Only a sample is shown. Some compounds were tested as several samples or in several runs, with calls that do not always agree. A number with no mark means an inactive call. Calls come from the whole dose curve; as a rule, active = well fitted curve in the direction sought with a large enough effect; inconclusive = small, poorly fitted or top-dose-only effect, or effect the other way; inactive = no such curve, though single readings can be large or run the other way.

Each compound was assayed against Cytochrome P450 2D6 (Homo sapiens) (UniProt P10635) (assay: Cytochrome panel assay with activity outcomes). Conditions: recombinant CYP, pro-luciferin dealkylation, luminescence, p450-cyp2d6; series mostly up to 57.1 µM.
% is set by controls: 0 for no effect and ±100 for the full control effect.

Chain of Cytochrome P450 2D6 (Homo sapiens) (P10635 whole entry, looked up): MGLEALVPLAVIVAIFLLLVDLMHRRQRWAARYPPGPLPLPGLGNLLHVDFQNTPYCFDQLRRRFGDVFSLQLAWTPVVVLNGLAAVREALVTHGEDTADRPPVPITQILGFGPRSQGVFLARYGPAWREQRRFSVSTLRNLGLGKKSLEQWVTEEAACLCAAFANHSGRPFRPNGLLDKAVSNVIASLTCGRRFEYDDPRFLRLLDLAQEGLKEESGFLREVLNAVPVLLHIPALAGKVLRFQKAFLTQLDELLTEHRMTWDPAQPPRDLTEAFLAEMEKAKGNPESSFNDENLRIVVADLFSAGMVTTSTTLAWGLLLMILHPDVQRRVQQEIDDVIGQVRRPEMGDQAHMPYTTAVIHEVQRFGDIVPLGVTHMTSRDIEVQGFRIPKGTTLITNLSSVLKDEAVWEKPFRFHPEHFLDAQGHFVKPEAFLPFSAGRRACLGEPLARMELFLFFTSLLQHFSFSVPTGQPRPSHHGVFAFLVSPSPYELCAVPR

| Structure (SMILES) | AC50 | activity, negative = inhibition |
| --- | --- | --- |
| CCCn1cnc2c(SCC(=O)O)nc(N)nc21 |  | 7.62% [at 11.4 µM] |
| COc1c(Cl)cc(Cl)cc1CNCCNCCO | 15.8 µM (active) |  |
| CC(=O)N(/N=C1\Sc2ccccc2C1=O)c1ccccc1C | inactive |  |
| Cc1ccc(S(=O)(=O)Nc2ccccc2C=O)cc1 |  | -1.56% [at 11.4 µM] |
| COc1cc(C)nc(N2CCCC(C(=O)Nc3cc(Cl)ccc3OC)C2)n1 (centres undefined) | inactive |  |
| CC(=O)Oc1ccccc1C(=O)Oc1ccccc1C(=O)O | inactive |  |
| COc1ccc(Oc2ncc3nc(-c4cc(F)cc(F)c4)c(=O)n(C)c3n2)cc1 | inactive |  |
| O=C1CCC[C@@H](C(C(=O)OCc2ccccc2)C(=O)OCc2ccccc2)C1 |  | -12.9% [at 11.4 µM] |
| O[C@@H](c1cc(-c2ccc(Cl)cc2)nc2ccccc12)[C@@H]1CCCCN1 | 0.631 µM (active) |  |
| Cc1ccc(Oc2ncc(CN3CCOCC3)s2)cc1 | inactive |  |
| CO[C@H]1COC(=O)[C@H]2CCCN2C(=O)C/C=C\[C@@H](C)[C@H](OC)COC(=O)C/C=C\[C@@H]1C |  | -7.59% [at 11.4 µM] |
| Cc1nn(C)cc1CNC(=O)CCC(=O)O | inactive |  |
| CCN(CC)Cc1nc2c(c(=O)[nH]1)C1(CCCC1)Cc1ccccc1-2 | inactive |  |
| O=C(c1cnccn1)N1CCC2(CCN(Cc3nccs3)CC2)CC1 | inactive |  |
| CCN(CC)S(=O)(=O)c1cccc(C(=O)N[C@H](C(=O)OCC(=O)NC(=O)NC)C(C)C)c1 | inactive |  |
| COC(=O)N1CCC2(CC1)CN(C(c1ccccc1)c1ccccc1)C2 | 0.794 µM (active) |  |
| COc1cc(CNCCN2CCOCC2)ccc1OCc1ccccc1Cl | 11.2 µM (active) |  |
| COc1cc(C2C(C#N)=C(N)N(Nc3ccccc3)C3=C2C(=O)CC(C)(C)C3)ccc1OCc1ccccc1 (centres undefined) | inactive |  |
| O=C1C2C3c4ccccc4C(c4ccccc43)C2C(=O)N1c1nc(-c2ccccc2)cs1 (centres undefined) | inactive |  |
| CN[C@]1(C)[C@@H]2CC[C@@H](C2)C1(C)C | inactive |  |
| O=S(=O)(c1ccccc1)c1cnn2c(C(F)(F)F)cc(-c3ccccc3)nc12 | inactive |  |
| c1ccc2nc(C3=NCCN3)cnc2c1 | inactive |  |

| Structure (SMILES) | AC50 | activity, negative = inhibition |
| --- | --- | --- |
| Cc1cccc(Cc2c(C)nc3nc(SCC(=O)NCc4ccco4)nn3c2C)c1 | inactive |  |
| Fc1ccc(N2CCN(c3ccc4c(C(F)(F)F)cc(C(F)(F)F)nc4n3)CC2)cc1 | inactive |  |
| Cc1noc(C)c1C(=O)N1CCC2(CCCN(c3ccncc3)C2)CC1 | inactive |  |
| Cc1nc2ccccn2c1C(=O)N/N=C/c1ccccc1[N+](=O)[O-] | inactive |  |
| CCn1c(SCC(=O)Nc2ccc3c(c2)OCCO3)nc2c(c1=O)SC(C)C2 (centres undefined) | inactive |  |
| Cc1cc(C)n(C(=O)CCCCCCCCC(=O)n2nc(C)cc2C)n1 | inactive |  |
| COC(=O)CSc1cc(C(F)(F)F)nc(-c2ccccn2)n1 | inactive |  |
| COc1ncc2nc(-c3cccs3)c(=O)n(CCc3ccccc3)c2n1 | inactive |  |
| COc1ccccc1CN1CC[C@@]2(CCCN(S(=O)(=O)c3ccccc3)C2)C1 | 0.01 µM (active) |  |
| O=c1ccc(Oc2nc(N3CCOCC3)nc(N3CCOCC3)n2)n[nH]1 | inactive |  |
| CN(C)C(=O)c1ccc(-c2cc(NCc3cccnc3)ncn2)cc1 | inactive |  |
| C=CCNCCOCCOc1ccc(C)cc1[N+](=O)[O-] | 3.16 µM (active) |  |
| COC(=O)C/C=C\[C@@H](C)[C@@H](/C=N\OC[C@@H](O)[C@H]1O[C@H]2OC(C)(C)O[C@H]2[C@@H]1O)NS(=O)(=O)c1ccc(C)cc1 |  | -10.1% [at 11.4 µM] |
| Cc1cnn(CCC(=O)NNC(=S)Nc2cccc(Cl)c2)c1 | inactive |  |
| Cn1cc(-c2nc3cnc(N4CCNCC4)nc3n(-c3ccccc3)c2=O)c2ccccc21 | inactive |  |
| Oc1ccccc1C(Sc1nc2ccccc2s1)Sc1nc2ccccc2s1 |  | -20.9% [at 11.4 µM] |
| CCNc1ncc2nc(-c3ccccc3)c(=O)n(C)c2n1 | inactive |  |
| CC(C)(C)C1CCc2c(C(=O)N/N=C/c3cccs3)csc2C1 (centres undefined) | inactive |  |
| O=C(O)C[C@H]1OCC=C2C[N@@+]3([O-])CC[C@]45c6ccccc6N[C@@H]4[C@@H]1[C@H]2C[C@H]53 |  | 9.02% [at 11.4 µM] |
| COc1ccc(O[C@H]2C=C[C@@H](c3ccccc3)O[C@H]2CO/N=C(/C)CCC(=O)OC[C@@H]2O[C@H](c3ccccc3)C=C[C@@H]2Oc2ccc(OC)cc2)cc1 |  | 8.39% [at 11.4 µM] |
| O=C(Nc1cccnc1)c1ccc(COc2cc(Cl)ccc2Cl)o1 | 15.8 µM (active) |  |
| Cc1cc(N)c2ccccc2[n+]1CCCCCCCCCC[n+]1c(C)cc(N)c2ccccc21 | 10 µM (active) and 15.8 µM (active) |  |

| Structure (SMILES) | AC50 | activity, negative = inhibition |
| --- | --- | --- |
| CC(C(=O)NCc1ccc2c(c1)OCO2)N1c2cccc3cccc(c23)S1(=O)=O (centres undefined) | 10 µM (active) |  |
| O=C(OCC(=O)c1ccc([N+](=O)[O-])cc1)/C(=C\c1ccc(Cl)cc1)NC(=O)c1ccccc1 | 14.1 µM (active) |  |
| CCC(C)(C)NC(=O)c1ccc2c(c1)N(CC(=O)OC)C(=O)C(C)(C)O2 | inactive |  |
| C=CC[C@@H]1C=C[C@@H](O/N=C\[C@@H](OC)[C@H](C)/C=C\CC(=O)OC)[C@@H](CO)O1 |  | 4.18% [at 11.4 µM] |
| CO[C@@H]1COC(=O)C/C=C\[C@H](C)COC(=O)[C@H](Cc2ccccc2)NC(=O)C/C=C\[C@H]1C |  | 9.42% [at 11.4 µM] |
| CN1/C(=C\C=[N+](C)c2ccccc2)C(C)(C)c2ccccc21 | 0.316 µM (active) |  |
| O=C(c1cnccn1)N1CCC[C@@]2(CCN(c3ncccn3)C2)C1 | inactive |  |
| Cc1ccc2[nH]c3nc(CCCn4ccnc4-c4ccccc4)nnc3c2c1 |  | -15.6% [at 11.4 µM] |
| CCOc1ccc(CNC(=O)C2CC(=O)N(C3CCCC3)C2)cc1OC (centres undefined) | inactive |  |
| Clc1ccc2[nH]cc(-c3nnnn3-c3ccccc3)c2c1 | 28.2 µM (active) |  |
| CCCCCCN(CCCCCC)C(=O)Cc1c(-c2ccc(Cl)cc2)[nH]c2ccc(Cl)cc12 | inactive |  |
| COc1cccc(-c2csc(N3CCN(CC(=O)NNC(=O)c4ccc(Cl)cc4)CC3)n2)c1 | inactive |  |
| CC(=O)OC1COC(N2CCc3cc([N+](=O)[O-])ccc32)C(OC(C)=O)C1OC(C)=O (centres undefined) | inactive |  |
| O=C(O)CCNc1ccccc1C(=O)O |  | 3.09% [at 11.4 µM] |
| CN1CCCC[C@@H]1CCN1c2ccccc2Sc2ccc(S(C)=O)cc21 (some centres undefined) | 0.1 µM (active) | 0.0782% [at 11.4 µM] |
| C[C@@H]1CCCN(CP(=O)(c2ccccc2)c2ccccc2)C1 |  | 6.3% [at 11.4 µM] |
| CC(C)CN(CC(C)C)S(=O)(=O)N1CCC(C(=O)NCc2ccc(F)cc2)CC1 | inactive |  |
| Cc1c(O)c(=O)n(-c2ccccc2)n1C | inactive |  |
| C=C(C)C(=O)N1CC2(CC(c3cccc(NC(=O)c4ccccc4)c3)=NO2)C[C@@H]1C(N)=O (some centres undefined) | inactive |  |
| O=C(O)[C@@H](S)[C@H](S)C(=O)O |  | -4.31% [at 11.4 µM] |
| CC(C)N=C(Nc1ccc(Cl)cc1)c1cccnc1 | inactive |  |
| Cc1ccc(NC(=O)CCc2c(C)nc3ncnn3c2C)nc1 | inactive |  |

| Structure (SMILES) | AC50 | activity, negative = inhibition |
| --- | --- | --- |
| C#CCn1c(=O)c2c(ncn2C)n(C)c1=O | inactive |  |
| COc1ccc(-c2nn(-c3ccccc3)cc2/C=N/NC(=O)c2ccc(Br)o2)cc1 | inactive |  |
| Nc1nnc(C(c2ccccc2)c2ccccc2)s1 | inactive |  |
| Cn1sc(NC(=O)c2ccccc2)nc1=O | inactive |  |
| COc1ccc(/C=N/n2c(C)nnc2C)c(OC)c1 | inactive |  |
| CCN(Cc1cc(Cl)cc(C)c1O)Cc1c(O)ccc2ccccc12 | 1.26 µM (active) |  |
| CC(C)=CCC/C(C)=C/CO/N=C1/C[C@@H](O)[C@@H](O)[C@@H]2[C@@H]3C(=O)N(C4CCCCC4)C(=O)[C@H]3CC[C@H]12 |  | -9.81% [at 11.4 µM] |
| CC(=O)OC[C@@H]1O[C@H](CCO/N=C(\C)CCN2CCc3nc(-c4ccccc4)c(-c4ccccc4)cc3C2)C=C[C@@H]1OC(C)=O |  | -10.6% [at 11.4 µM] |
| O=C(NN=C1c2ccccc2-c2ccccc21)c1ccccn1 | inactive |  |
| Cc1ccc(-n2c(SCc3ccc([N+](=O)[O-])cc3)nc3ccccc3c2=O)cc1 | inactive |  |
| O=C(c1cc(Cl)c(=O)n(Cc2ccc(Cl)cc2)c1)N1CCOCC1 | inactive |  |
| Cc1ccc(NC(=O)/C(=C/c2cccc([N+](=O)[O-])c2)NC(=O)C2CCCCC2)c(C)c1 | inactive |  |
| C=CCNC(=O)/C(=C\c1ccc2c(c1)OCO2)NC(=O)c1ccc(Br)cc1 | 25.1 µM (active) |  |
| CC1CN(C(=O)c2cc3c(s2)CCC3)CC(C)O1 (centres undefined) | inactive |  |
| CCOC(=O)c1c2c(n3ccccc13)C(=O)c1ccccc1C2=O |  | 5.34% [at 11.4 µM] |
| CC(=O)NC1=NN(c2ccccc2)C(=O)C1 | inactive |  |
| Cc1nc2cnc(Oc3cccc(Cl)c3)nc2n(C[C@H]2CCCO2)c1=O | inactive |  |
| Cc1ccc(N(C(=O)C(F)(F)F)C(C(=O)NC2CCCCC2)c2cccs2)cc1C (centres undefined) | inactive |  |
| COc1ccc(CNc2ncnc3ccc(-c4ccoc4)cc23)c(OC)c1 | 10 µM (active) |  |
| CS(=O)(=O)N1CCC2(CC1)CN(c1cccc(-c3ccccc3)c1)C2 | inactive |  |
| CC1(C)CC(=O)C(C=NCCN2CCN(C(=S)Nc3ccc(F)cc3)CC2)=C(O)C1 | inactive |  |
| CCC(C)NC(=O)NC(=O)N(C1CCCCC1)S(C)(=O)=O (centres undefined) | inactive |  |
